Only some compounds are listed: those with a hit (about 3.4% of all), similar ones and a draw of the others.
MITF primary: MITF inhibitors, primary screen, biochemical, AlphaScreen, human. Microphthalmia-associated transcription factor (Homo sapiens), O75030. AlphaScreen MITF homodimerization, bead proximity signal. inhibition, % at 2.6 µM. 650,000 tested, 0.91% active; in the data active = inhibition above about 50%;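 note: 0% = vehicle wells with protein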
Target sequence (O75030 whole entry, looked up): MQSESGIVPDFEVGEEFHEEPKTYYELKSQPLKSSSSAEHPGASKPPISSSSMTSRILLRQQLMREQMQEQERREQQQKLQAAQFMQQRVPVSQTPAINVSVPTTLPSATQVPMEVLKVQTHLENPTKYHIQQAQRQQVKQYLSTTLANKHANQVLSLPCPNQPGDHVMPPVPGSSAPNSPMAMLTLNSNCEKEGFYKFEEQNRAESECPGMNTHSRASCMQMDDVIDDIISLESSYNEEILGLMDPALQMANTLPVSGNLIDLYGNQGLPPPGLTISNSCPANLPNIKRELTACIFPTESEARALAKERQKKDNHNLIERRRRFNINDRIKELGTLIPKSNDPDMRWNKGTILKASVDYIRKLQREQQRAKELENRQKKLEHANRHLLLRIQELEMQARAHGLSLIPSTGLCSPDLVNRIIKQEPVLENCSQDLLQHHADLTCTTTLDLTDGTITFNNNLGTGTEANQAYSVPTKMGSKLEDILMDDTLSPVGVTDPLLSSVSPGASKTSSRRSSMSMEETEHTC
GPR151 ag: activators of human GPR151, primary screen, cell-based, PathHunter beta-arrestin, luminescence; PathHunter beta-arrestin GPR151 cells; G-protein coupled receptor 151 (Homo sapiens), Q8TDV0; 650,000 tested, 1% active; activation, % at 11.2 µM; in the data active = activation above about 4.9%;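 note: 0% = median of compound wells and 100% = cells with positive control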
TEAD-YAP block: TEAD-YAP interaction inhibition, primary screen, TEAD-YAP interaction inhibitor project, luminescence, HEK-TIYL cells; TEAD-Gal4/YAP UAS-luciferase luminescence; inhibition, % at 9.12 µM; 640,000 tested, 1.4% active; in the data active = inhibition above about 32%;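 note: 0% = median of test compound wells and 100% = reference inhibitor wells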
FBW7 act: FBW7 E3 ligase activators, primary screen, biochemical, AlphaScreen, human; F-box/WD repeat-containing protein 7 (Homo sapiens), Q969H0; AlphaScreen FBW7–phospho-cyclin E peptide binding, activator screen; normalized activity (activation), % at 26.1 µM; 650,000 tested, 0.13% active; AID 1259310, 2017; in the data active = normalized activity above about 1.9%;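 note: purified mutant Fbw7 with reduced substrate affinity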
MITF inh conf: MITF inhibitors, retest of hits, confirmation, biochemical, AlphaScreen, triplicate; inhibition, % at 2.6 µM; AID 1259372, 2018; shares compounds with MITF primary; 4,700 tested, 16% active; AlphaScreen MITF homodimerization, biotin/His-MITF beads;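 active = inhibition above a cutoff derived from the DMSO control wells, cut at about 28% in these data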;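 note: 0% = MITF dimer wells with DMSO only; inhibitors lower the bead chemiluminescence by keeping MITF from dimerizing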
AS interf DR: AlphaScreen optical interference compounds, dose response, counter-screen, biochemical, HTS; shares compounds with MITF primary; IC50, µM; AlphaScreen optical interference counterscreen, cell-free; AID 1259373, 2018; 480 tested, 6% active; call rule not given here
AS interf ctr: AlphaScreen optical interference compounds, counter-screen for MITF inhibitor project, biochemical, triplicate. 4,700 tested, 7.6% active. inhibition, % at 2.6 µM. shares compounds with MITF primary. LysRS AlphaScreen counterscreen, signal interference;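 active = inhibition above a cutoff derived from the DMSO control wells, cut at about 30% in these data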
Starred values were filed as active, the others as inactive; / = no result shown.

SMILES	MITF primary	GPR151 ag	TEAD-YAP block	FBW7 act	MITF inh conf	AS interf ctr	others
N#Cc1ccc(N2C(=O)C3CCCCC3C2=O)cc1 (stereo not drawn)	3.6	1.1	-0.9	0.0	/	/
CCn1c(CSc2nnc3ccccn23)nc2cc(S(=O)(=O)N(C)C)ccc21	0.4	0.3	-2.3	0.2	/	/
CCOc1ccc2[nH]c3nc(SCC(=O)Nc4ccc(N(C)C)cc4)nnc3c2c1	6.9	-0.7	14.5	0.1	/	/
O=C(COc1ccccc1)Nc1ccc(Cl)c2ncsc12	-5.8	-0.1	-20.9	0.1	/	/
O=C(CN1CCN(Cc2ccccc2)CC1)N1CCCc2ccccc21	72.0*	-2.1	18.7	-0.4	-3.3	2.3
O=C(CC1NCCNC1=O)Nc1ccccc1 (stereo not drawn)	-7.5	0.2	-1.1	-0.2	/	/
Cc1cc(NC(=O)c2ccccc2)n(-c2nc3ccccc3[nH]2)n1	10.6	-1.5	4.0	0.0	/	/
CN1C(=O)[C@H]2CN(C(=O)NC3CCCCC3)CCN2C(=O)[C@@H]1Cc1ccccc1	74.3*	1.1	1.3	-0.3	68.7*	-10.7	AS interf DR=>6.48
Nc1nonc1C(=O)N/N=C\c1cc([N+](=O)[O-])c(Cl)cc1Cl	67.2*	-0.3	3.8	0.8	-4.3	-5.9
O=C(c1ccncc1)N1CCN(Cc2ccccc2F)CC1	78.4*	-0.8	-4.9	-0.2	3.2	11.8
COc1cc(CN2CCC(C(=O)N3CCN(Cc4ccccc4)CC3)CC2)ccc1O	59.9*	-0.1	2.0	0.0	-1.0	0.1
COCCNCCOc1cc(C)ccc1C(C)(C)C	51.0*	-1.2	10.3	0.2	-14.2	-6.9
Cc1cc(C)cc(C(=O)Nc2c3c(nn2-c2ccc(F)cc2)CSC3)c1	2.1	1.3	17.5	0.2	/	/
Cc1ccc(Nc2nc(NCCN3CCOCC3)nc3nccnc23)cc1C	61.3*	-2.1	-8.5	0.6	-6.8	-4.1
COc1ccc(C[C@@H]2NC(=O)[C@H]3CN(C(=O)NC4CCCCC4)CCN3C2=O)cc1	73.4*	0.6	6.9	0.6	61.6*	-4.4	AS interf DR=>6.48
CCOC(=O)c1ccc(N2C(=O)C(Cl)=C(Nc3ccccc3C(=O)O)C2=O)cc1	56.4*	-1.6	23.3	0.6	-7.6	2.6
Cc1ccc(C)c(NS(=O)(=O)c2c(C)ccc3nsnc23)c1	-8.9	0.6	-4.7	-0.2	/	/
COc1cn(CC(=O)Nc2ccc(F)cc2F)c(CN2CCCCCC2)cc1=O	-5.7	-1.0	-4.0	0.0	/	/
Cc1ccc(N2C(=O)C3C(C2=O)C2(CO)C=CC3(C)O2)cc1[N+](=O)[O-] (stereo not drawn)	52.9*	0.5	6.6	0.0	43.4*	4.9	AS interf DR=>6.48
O=C(NC1CC1)c1ccnc(-c2cccs2)c1	65.5*	-0.4	-15.4	0.1	11.5	6.2
COc1ccc(-c2ccc(S(=O)(=O)N3CCOCC3)cc2)cc1	10.7	-0.4	-0.8	0.0	/	/
O=S(=O)(NCc1ccsc1)c1ccc(F)c(Cl)c1	62.4*	-0.6	6.2	0.5	-8.5	-0.2
CC(=O)Nc1ccc(S(=O)(=O)Nc2c(C)nn(C)c2C)cc1	14.6	-1.1	7.1	0.7	/	/
CCC(C)(C)N(C(=O)c1snc(C(N)=O)c1N)C(C)C(=O)NC1CCCC1 (stereo not drawn)	-1.4	-0.3	3.9	0.0	/	/
C=CCN(CC=C)C(=O)c1ccc(C)c([N+](=O)[O-])c1	3.8	4.1	-2.4	0.0	/	/
SMILES	MITF primary	GPR151 ag	TEAD-YAP block	FBW7 act	MITF inh conf	AS interf ctr	others
O=C(CNCCN1CCOCC1)Nc1ccc2c(c1)OCO2	87.3*	-0.7	2.5	0.1	4.8	19.3
C=CCc1cc(Cl)ccc1OCCNCCN1CCOCC1	76.3*	0.2	4.7	0.4	-9.2	0.5
Cc1ccc(N2C(=O)C3ON(c4ccccc4)C(c4ccc([N+](=O)[O-])cc4)C3C2=O)cc1 (stereo not drawn)	60.7*	1.5	-1.4	-0.1	5.1	-4.4
O=C(CCCn1c(SCC(=O)NC2CCCC2)nc2ccccc2c1=O)NCCCN1CCOCC1	56.8*	-0.4	-5.4	0.5	-15.6	-7.5
COc1cc(NC(=O)NC(C)C)c2ncccc2c1	8.4	-1.7	21.1	0.3	/	/
CC(C)OC(=O)c1c(-c2ccc(Br)cc2)csc1NC(=O)C1C2CCC(C2)C1C(=O)O (stereo not drawn)	-4.2	-2.2	-3.7	-0.1	/	/
Cc1cccc(C(=O)Nc2c3c(nn2-c2ccc(F)cc2)CSC3)c1	53.1*	2.1	-2.7	0.0	34.7*	-3.2	AS interf DR=>5.53
Cc1[nH][nH]c(=O)c1C(c1ccc([N+](=O)[O-])o1)c1c(C)[nH][nH]c1=O	58.8*	0.0	3.9	-1.4	27.7*	-1.2	AS interf DR=>6.48
CCn1c(=O)/c(=C2/Sc3ccc(OC)cc3N2C)s/c1=C1/C(=O)N(c2ccccc2)NC1=Nc1ccccc1	5.4	0.1	-7.1	0.0	/	/
CCCCOc1ccc(NC(=O)C(=O)NC)cc1	18.5	-0.5	-7.5	0.8	/	/
O=C(CN1CCN(Cc2nc(-c3cccs3)cs2)CC1)N1CCc2ccccc21	58.4*	-0.6	-3.9	-0.4	-8.4	1.6
Cc1ccc(OCCN2CCC(C)CC2)c([N+](=O)[O-])c1	64.1*	-1.0	-10.2	0.0	-2.3	4.2
CC(=O)c1cccc(-c2nc(Nc3ccc(N4CCOCC4)cc3)c3[nH]cnc3n2)c1	3.2	0.5	-1.5	-0.1	/	/
CC(=O)c1cccc(NC(=O)Cn2nc(C(F)(F)F)c(Cl)c2C)c1	17.7	1.3	2.2	0.3	/	/
CSc1ncccc1C(=O)NCC(c1ccc2c(c1)OCO2)N1CCN(c2ccccc2F)CC1 (stereo not drawn)	6.6	0.4	4.5	0.2	/	/
CCOc1ccc(CC(=O)NCCn2ccnc2C)cc1	1.0	2.8	5.3	-0.1	/	/
Cc1ccc(OCC(=O)Nc2ccc(S(=O)(=O)N3CCC(C)CC3)cc2)c(Br)c1	-8.0	-1.1	-0.4	-0.1	/	/
c1ccc(CNc2nc(NCc3cccnc3)nc3c2ncn3-c2ccsc2)cc1	11.3	-2.5	31.8	0.0	/	/
CC1CCCC(N2CCN(Cc3ccccc3F)CC2)C1 (stereo not drawn)	62.9*	-1.4	-3.8	-0.2	-7.1	-2.7
O=C1c2ccccc2C(=O)N1c1ncc(Cc2ccc(Cl)cc2)s1	58.8*	-0.7	14.3	0.0	12.1	18.0
COc1ccc(NC(=O)CNCCN2CCOCC2)cc1	93.2*	0.5	-1.9	0.1	-9.6	-3.8
Cc1c(Cc2c(C)c(C#N)c(=O)n(C)c2O)c(O)n(C)c(=O)c1C#N	13.6	-0.8	0.5	-0.9	/	/
CCOc1ccccc1NS(=O)(=O)c1ccc(Br)c(OC)c1	-9.0	-0.4	4.8	0.0	/	/
COC(=O)c1c(N)sc(C)c1-c1ccc(C(C)(C)C)cc1	15.2	-0.1	10.3	0.1	/	/
